Here are results for 20 molecules from PubChem BioAssay AID624305 (National Center for Advancing Translational Sciences (NCATS), 2012).

Inconclusive results are not listed. A call without a number means that no potency is given here. Values without a mark were called inactive. Activity calls are given as the source filed them. The call rests on the fitted dose curve; in most records, active means well fitted activation curve with a large enough effect; inconclusive means small, poorly fitted or top-dose-only effect; inactive means no such curve, though single readings can be large or run the other way.
Potency means the concentration at half of the fitted maximal effect.

The nature of the experiment: qHTS assay for re-activators of p53 using a Luc reporter: Hit Validation. Further: nearly all actives have a fitted effect of over 75% in size. The conditions noted are these: p53-responsive luciferase reporter cells, luminescence, H1299 line expressing heat-sensitive Ala138Val p53; series mostly up to 46.1 µM. The method, boiled down:
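H1299 (p53-null) cells stably carrying p53-A138V and a BP100-luciferase reporter, 1000 cells/well, treated 24 h at 37 deg C. Compounds at several concentrations, 1:5 dilution; nocodazole control; luminescence read after 10 min with detection reagent.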
Take `N#CC1(c2ccc(NC(=O)c3ccccc3F)cc2)CCCC1`: the Potency is 1.64 µM (active). On the same count and under the same terms, the figure for `Cc1ccc2cc3cc(C(=O)N4CCCCCC4)oc3nc2c1` is 10.3 µM (active).

For `COc1cccc(/C=N/NC(=O)c2nc(-c3ccccc3)cc(-c3ccccc3)n2)c1O`, the activation was -23.6% [at 9.22 µM]. For `Cc1ccc(NC(=S)NC(=O)c2cccs2)cc1F`, the Potency is 9.2 µM (active).

On to `CC(C)(C)c1ccc(/C=N/Nc2ccc(C(=O)O)cc2)cc1`, for which the Potency result was “inactive”. The same measure, in the same setting: the entry for `O=C(CSCC(=O)Nc1cccc([N+](=O)[O-])c1)Nc1ccccc1` is “inactive”. On the same count and under the same terms, the figure for `Cc1sc(NC(=O)c2ccc(Cl)s2)c(C(N)=O)c1C` is 4.11 µM (active); for `CCOc1ccc2c(c1)C(C)=CC(C)(C)N2S(=O)(=O)c1ccc(NC(C)=O)cc1` it is “inactive”. Same read-out and setting: the entry for `NS(=O)(=O)c1ccc(CCNCc2cccnc2)cc1` is “inactive”.

Take `Cc1ccc(S(=O)(=O)c2cn(CC(=O)Nc3ccccc3)c3ccc(F)cc3c2=O)cc1`: the Potency result was “inactive”. Turning to `O=C1CCCC(O)=C1N=Nc1ccc2c(c1)OCO2`, the Potency is 23.1 µM (active). `Cc1ccc(C(=O)Nc2nnc(SCC(=O)N3CCCc4ccccc43)s2)cc1`: the Potency result was “inactive”. Still for that read-out and setting: the entry for `COC(=O)CSc1nc2cc3c(cc2cc1C#N)OCO3` is “inactive”; for `O=C(C1CCCN1S(=O)(=O)c1ccc(Cl)cc1)N1CCOCC1` (stereo not given) it is “inactive”; for `Cn1c(-c2ncc(F)cc2F)cc2onc(-c3c(F)cccc3Cl)c2c1=O` it is 2.59 µM (active). For the molecule `O=C(CCc1nc(-c2ccccc2F)no1)NC1CCCCCC1`, the Potency result is “inactive”. Same read-out and setting: the figure for `Fc1ccccc1/C=C/c1ccc2ccccc2n1` is 0.731 µM (active); for `O=C(CCc1nc(-c2ccccc2)no1)N1CCCC1` it is “inactive”. On to `c1ccc(-c2cc3cc4c(cc3cn2)OCO4)cc1`, for which the Potency is 11.6 µM (active).

On to `O=C(/C=C/c1ccco1)Nc1ccc2nn(-c3ccccc3)nc2c1`, for which the Potency result was “inactive”.
